Hits are enriched below; roughly 4.1% of the tested compounds scored in any of these assays.
ssDAF12 agonist – S. stercoralis DAF-12 nuclear receptor activators, primary screen, cell-based, luminescence, HEK293, GRIP1 co-expression, lit1-tk-luc; Nuclear hormone receptor DAF-12 (Strongyloides stercoralis); HEK293 ssDAF-12/GRIP1 lit1-tk-luc reporter; % of 3 µM dafachronic acid response; activation, % at 6.8 µM; 1% of 370,000 active; AID 652126, 2013;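 active = activation above the mean over all tested compounds plus 3 SD, cut at about 0.9% in these data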;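 note: 0% = DMSO-only wells and 100% = 3 µM delta7-dafachronic acid wells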
DAX1 inh-1 – DAX1 (NR0B1) inhibitors, primary screen, cell-based, HEK293, Gal4-DAX1, luciferase luminescence; HEK293 Gal4-DAX1 luciferase reporter; inhibition, % at 6.75 µM; 0.99% of 340,000 active;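 active = inhibition above the mean over all tested compounds plus 3 SD, cut at about 4.2% in these data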;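 note: 0% = DAX1-transfected cells with DMSO and 100% = empty-vector control cells with DMSO; inhibition shows as a rise in luminescence from relieved DAX1 repression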
DAX1 inh-2 – DAX1 (NR0B1) inhibitors on StAR promoter, primary screen, cell-based, luminescence, SF-1 (NR5A1), full-length DAX-1; HEK293T StAR-luciferase reporter, SF-1/DAX-1 repression relief; inhibition, % at 6.8 µM; 1.1% of 370,000 active;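 active = inhibition above the mean over all tested compounds plus 3 SD, cut at about 3.6% in these data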;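 note: 0% = DAX-1 cells with DMSO and 100% = cells lacking DAX-1 with DMSO; higher inhibition means more luminescence from relief of DAX-1 repression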
hgDAF-12 ag – H. glycines DAF-12 receptor agonists, primary screen, cell-based, luminescence, HEK293, GAL4 fusion, UAS-luciferase | Nuclear hormone receptor DAF-12 (Heterodera glycines), GAL4 fusion | HEK293 GAL4-hgDAF12 UAS-luciferase reporter, agonist luminescence; normalized to butyrate control | activation, % at 6.8 µM | 1.8% of 370,000 active | AID 687014, 2013;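 active = activation above a cutoff set at the mean of all screened compounds plus 3 SD, cut at about 10% in these data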;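 note: 0% = DMSO wells and 100% = sodium butyrate wells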
hcDAF12 agonist – H. contortus DAF-12 nuclear receptor activators, primary screen, cell-based, luminescence, HEK293, lit1-tk-luc reporter; AID 652067, 2013; 1.4% of 370,000 active; activation, % at 6.8 µM; HEK293 hcDAF-12 lit1-tk-luc reporter; 0% DMSO, 100% Δ7-dafachronic acid;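 active = activation above the mean of all tested compounds plus 3 SD, cut at about 5.5% in these data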;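 note: 100% = response to 3 µM Δ7-dafachronic acid high control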
hgDAF12 conf – H. glycines DAF-12 receptor agonists, confirmation, cell-based, luminescence, HEK293, GAL4-LBD fusion; shares compounds with hgDAF-12 ag; HEK293 GAL4-hgDAF12 luciferase reporter, agonist mode; percent of butyrate response; activation, % at 6.8 µM; 80% of 3,300 active;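 active = mean activation over triplicate wells above the hit cutoff derived from the earlier primary screen, cut at about 11% in these data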;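 note: 0% = DMSO low control and 100% = 2 mM sodium butyrate high control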
LXR ag 2 – LXR agonists, Gal4 luciferase reporter, confirmation, counter-screen for hgDAF-12 agonist project, cell-based, luminescence, HEK293, H. glycines campaign. shares compounds with hgDAF-12 ag. 24 h. activation, % at 6.8 µM. 3,300 tested, under 10 active. AID 743051, 2013;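 active = mean activation of the triplicate above a set limit carried over from the primary screen, none filed active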
Target sequence (P55055 whole entry, looked up, the tested form may be a part): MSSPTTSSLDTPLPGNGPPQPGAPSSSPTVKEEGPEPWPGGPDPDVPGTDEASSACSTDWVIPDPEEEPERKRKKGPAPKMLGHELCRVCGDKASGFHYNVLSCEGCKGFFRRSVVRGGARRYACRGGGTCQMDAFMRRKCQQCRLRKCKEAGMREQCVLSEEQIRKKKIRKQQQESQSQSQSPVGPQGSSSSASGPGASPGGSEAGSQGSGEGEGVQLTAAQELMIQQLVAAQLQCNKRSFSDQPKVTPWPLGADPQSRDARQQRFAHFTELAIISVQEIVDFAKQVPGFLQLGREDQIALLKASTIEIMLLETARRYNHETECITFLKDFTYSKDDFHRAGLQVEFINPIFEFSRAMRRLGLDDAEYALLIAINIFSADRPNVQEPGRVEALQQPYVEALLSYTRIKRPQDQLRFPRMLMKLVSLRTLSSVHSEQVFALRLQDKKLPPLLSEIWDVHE
* hit, by the source's call; . = no result given.

SMILES	ssDAF12 agonist	DAX1 inh-1	DAX1 inh-2	hgDAF-12 ag	hcDAF12 agonist	hgDAF12 conf	LXR ag 2
Cc1cc(NC(=O)CSc2nc3c(cc2C#N)CCC3)no1	-1	4.7*	3	13*	4	15*	1
COc1ccccc1C(C(C(=O)c1ccccc1)N1CCOCC1)N1CCOCC1 (stereo unspecified)	0	0	0	14*	2	0	0
CC(=O)c1ccc(NC(=O)C2CC(=O)N(Cc3ccccc3)C2)cc1 (stereo unspecified)	-1	1	1	14*	0	10	0
Nc1ccccc1C(=O)NN=Cc1cccc([N+](=O)[O-])c1	0	.	4.3*	25*	3	15*	1
COc1ccc(-c2ccc(C(=O)Nc3ccc(OC)nc3)c3occc23)c(C)c1	-1	.	-2	-4	-3	.	.
Cc1ccc2oc(-c3ccco3)cc(=O)c2c1	0	0	4	14*	2	17*	1
Cc1ccc(C(=O)Cc2nc3ccccc3[nH]2)cc1	0	0	1	6	2	.	.
Cc1cccc(N2CCN(C(=O)c3ccc(Cl)c(S(=O)(=O)N4CCc5ccccc5C4)c3)CC2)c1C	-1	0	0	2	0	.	.
OCCCN=c1cc(-c2ccccc2)oc2ccc(Cl)cc12	0	1	0	18*	4	11*	0
O=C(Nc1nc2ccccc2[nH]1)c1cccc([N+](=O)[O-])c1	0	1	1	16*	2	14*	1
Nc1c(C(=O)c2ccc(Br)s2)oc2ccccc12	0	0	0	4	3	.	.
O=C(COc1coc(CN2CCN(c3ccccc3)CC2)cc1=O)NC1CCCC1	0	-1	-1	0	0	.	.
COc1ccc(N2Cc3ccccc3C2=O)cc1	0	-1	2	21*	4	16*	1
Clc1ccc(-n2nnc(-c3cccnc3)n2)cc1Cl	1	3	2	7	4	.	.
O=C(Nc1cccc2ccccc12)c1ccc2sc([C@@H]3O[C@H](CO)[C@@H](O)[C@H]3O)nc2c1	-1	.	1	6	0	.	.
Cc1ccc(Cl)cc1NC(=O)CCC(=O)Nc1cc(Cl)ccc1C	-1	0	0	-2	-2	.	.
COc1ccccc1CC(NC(C)=O)C(=O)NC1CCN(C(=O)c2ccc([N+](=O)[O-])cc2)CC1 (stereo unspecified)	0	0	0	3	-1	.	.
COc1ccccc1C1CC(=O)Oc2cc(C)c(Cl)cc21 (stereo unspecified)	0	0	-1	2	-1	.	.
Cc1cccc(NC(=O)COc2ccc(Br)cc2/C=N/O)c1	0	1	3	15*	5	11*	0
Cc1cc(C(=O)CN2CCC(C)CC2)c(C)n1-c1ccc(F)cc1	0	1	3	14*	1	13*	1
Cn1nc(C(C)(C)C)cc1C(=O)NCC1CCN(C(=O)C(=O)c2cc3ccccc3o2)CC1	-2	.	-3	-3	-3	.	.
O=C(CSc1ccc(F)cc1)Nc1ccc(Br)cc1	-1	2	0	16*	1	12*	0
CCCCN1C(=O)C(O)=C(C(C)=O)C1c1ccccc1 (stereo unspecified)	.	-1	.	.	.	.	.
C[C@@H]1CN([C@@H](C)CO)S(=O)(=O)c2ccc(Br)cc2O[C@@H]1CN(C)C(=O)NC1CCCCC1	-1	-1	0	-2	-1	.	.
